Data as given in the supplement of paper PMC10498489.
In all, about 2,300 compounds went through this assay and about 330 (14%) showed activity. A selection follows. Values without a mark were called inactive.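 The calls were made as follows: active = median modified Z-score above 1.96; inactive = 1.96 or below.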

System: HepG2 Srxn1-GFP reporter cells (+30 nM CDDO-Me)
Assay: Srxn1-GFP intensity median modified Z-score relative to plate median; higher = stronger NRF2 / oxidative stress reporter activation, active = hit call of the paper
Details: 10 µM; exposure time: 24h
How it was run: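 The modified Z-score of GFP intensity was computed per plate, and the median over replicates is reported. HepG2 Srxn1-GFP BAC reporter cells in three replicate plates were treated for 24 h with compound at 10 μM plus an NRF2 activator at 30 nM (≤0.1% DMSO). Per-cell cytoplasmic GFP came from confocal images, excluding those with under 100 cells, and scaling used 1.4826 × median absolute deviation.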

Going from COc1ccc(-c2coc3cc(OCC4CC4)ccc3c2=O)cc1 to COc1ccc(-c2coc3c4c(c(CC=C(C)C)c(O)c3c2=O)OC(C)(C)C=C4)cc1 [euspeclibcmpd2167], the “Srxn1-GFP intensity median modified Z-score” value falls from 1.64 to -0.398.

First: CC(=O)Oc1cccc(O)c1 [euspeclibcmpd584]
Second: CC(=O)Nc1ccc(OC(C)=O)cc1 [euspeclibcmpd1187]
The “Srxn1-GFP intensity median modified Z-score” value of the first is higher: 0.144 for the first, -0.386 for the second.

First: CCC1C(=O)OC[C@@H]1Cc1cncn1C (stereo partly specified) [euspeclibcmpd2263]
Second: COc1cc(OC)c(C(=O)CCCN2CCCC2)c(OC)c1 [euspeclibcmpd1235]
The “Srxn1-GFP intensity median modified Z-score” value of the first is higher: 0.439 for the first, -0.587 for the second.

Compared with OC[C@H]1O[C@@](CO)(O[C@@H]2O[C@H](CO)[C@@H](O)[C@H](O)[C@H]2O)[C@@H](O[C@@H]2O[C@H](CO)[C@@H](O)[C@H](O)[C@H]2O)[C@@H]1O [euspeclibcmpd1323], OC[C@H]1O[C@H](O[C@H]2[C@H](O)[C@@H](O)[C@H](O)O[C@@H]2CO)[C@H](O)[C@@H](O)[C@@H]1O [euspeclibcmpd2088] is lower in “Srxn1-GFP intensity median modified Z-score” value: 0.146 for the first, -0.629 for the second.

Compared with O=C(OCc1cc([N+](=O)[O-])cc2c1OCOC2)C12CC3CC(CC(Br)(C3)C1)C2, C[C@]12CCC3c4ccc(OS(=O)(=O)O)cc4CCC3C1CCC2=O (stereo partly specified) [euspeclibcmpd707] is lower in “Srxn1-GFP intensity median modified Z-score” value: 1.38 for the first, -0.429 for the second.

Compared with CC1(C)OC(=O)NC1=O [euspeclibcmpd99], CN1N=C(C(=O)NC2(C)CCS(=O)(=O)C2)CCC1=O (stereo unspecified) is higher in “Srxn1-GFP intensity median modified Z-score” value: 0.00531 for the first, 1.37 for the second.

Compared with CC(C)C(N)C(=O)OCCOCn1cnc2c(=O)[nH]c(=N)[nH]c21 (stereo unspecified) [euspeclibcmpd757], COc1cc(=NS(=O)(=O)c2ccc(N)cc2)[nH]c(OC)n1 [euspeclibcmpd399] is lower in “Srxn1-GFP intensity median modified Z-score” value: 0.568 for the first, -0.451 for the second.

Going from CC1/C=C/C=C/C=C/C=C/C=C/C=C/C=C/C(OC2O[C@H](C)[C@@H](O)[C@H](N)[C@@H]2O)CC(O)C(C(=O)O)C(O)CC(=O)CC(O)CC(O)CC(O)CC(=O)CCCC(=O)CC(=O)OC1C(C)CC(C)C(O)CC(=O)c1ccc(N)cc1 (stereo partly specified) [euspeclibcmpd648] to CC1C/C=C/C=C/C=C/C=C/C(O[C@@H]2O[C@H](C)[C@@H](O)[C@H](N)[C@@H]2O)CC2OC(O)(CC(O)CC3OC3/C=C/C(=O)O1)CC(O)C2C(=O)O (stereo partly specified) [euspeclibcmpd858], the “Srxn1-GFP intensity median modified Z-score” value falls from 1.22 to -0.525.

Compared with COCCn1c(SCC(=O)N(C)Cc2ccc(Cl)s2)nc2cc(Cl)ccc21, COCCCCC(=NOCCN)c1ccc(C(F)(F)F)cc1 [euspeclibcmpd828] is lower in “Srxn1-GFP intensity median modified Z-score” value: 0.575 for the first, -0.302 for the second.

Compared with CC(C=Cc1c(C)c(O)c2ccccc2c1O)=CCC[C@H](C)CCC[C@H](C)CCCC(C)C [euspeclibcmpd621], CCc1cccc2c(C(=O)COC(=O)c3c4c(nc5ccccc35)CCC(C(C)(C)C)C4)c[nH]c12 (stereo unspecified) is higher in “Srxn1-GFP intensity median modified Z-score” value: -0.697 for the first, 1.73 for the second.

Compared with N=c1[nH]nc(-c2cccc(Cl)c2Cl)c(=N)[nH]1 [euspeclibcmpd829], C[n+]1cc2c3c(ccc2c2ccc4cc5c(cc4c21)OCO5)OCO3 [euspeclibcmpd10] is higher in “Srxn1-GFP intensity median modified Z-score” value: -0.0242 for the first, 0.32 for the second.

Going from CCN(CCCc1ccccc1)CCCc1ccccc1 [euspeclibcmpd16] to COc1cc(-c2coc3cc(OCc4ccccc4)c(OC)c(O)c3c2=O)cc(OCc2ccccc2)c1OC [euspeclibcmpd1942], the “Srxn1-GFP intensity median modified Z-score” value falls from 0.166 to -0.32.

First: C[C@H](CC(=O)C1OC1(C)C)[C@@H]1C(=O)C[C@@]2(C)C3=CCC4C(C)(C)[C@@H](O[C@@H]5OC[C@@H](O)[C@H](O)[C@H]5O)CC[C@@]45C[C@@]35[C@@H](O)C[C@]12C (stereo partly specified) [euspeclibcmpd2331]
Second: CC1(C)CC[C@]2(C(=O)O)CC[C@]3(C)C(=CCC4[C@@]5(C)CC[C@H](O)[C@@](C)(CO)C5CC[C@]43C)C2C1 (stereo partly specified) [euspeclibcmpd1554]
The “Srxn1-GFP intensity median modified Z-score” value of the first is higher: 0.374 for the first, -0.176 for the second.

Compared with NC(=O)CCC(N)C(=O)O (stereo unspecified) [euspeclibcmpd1404], CCCCCC(CC(=O)O)C(=O)O (stereo unspecified) [euspeclibcmpd1642] is higher in “Srxn1-GFP intensity median modified Z-score” value: -0.533 for the first, -0.141 for the second.

Going from COc1cc(C(=O)N2CCOCC2)cc(OC)c1OC [euspeclibcmpd666] to COc1cc2c(cc1OC)-c1cc3ccc(OC)c(OC)c3c[n+]1CC2 [euspeclibcmpd2350], the “Srxn1-GFP intensity median modified Z-score” value rises from 0.129 to 0.574.

Compared with C#C[C@]1(O)CCC2C3CCc4cc(OC5CCCC5)ccc4C3CC[C@@]21C (stereo partly specified) [euspeclibcmpd466], CC1(C)CC[C@]2(C)CC[C@]3(C)C(=CCC4[C@@]5(C)CC[C@H](O)C(C)(C)C5CC[C@]43C)C2C1 (stereo partly specified) [euspeclibcmpd1345] is higher in “Srxn1-GFP intensity median modified Z-score” value: 0.485 for the first, 1.93 for the second.

For O=C(N[C@@H](CO)[C@H](O)c1ccc([N+](=O)[O-])cc1)C(Cl)Cl [euspeclibcmpd53], the “Srxn1-GFP intensity median modified Z-score” value was -0.347.

CC(=O)Oc1ccc(O)cc1 [euspeclibcmpd2324] was tested, and the “Srxn1-GFP intensity median modified Z-score” value was 5.59 (active).
CC1OC(O[C@H]2/C=C/C=C/C=C/C=C/C=C/C=C/C=C/[C@H](C)[C@@H](O)[C@@H](C)[C@H](C)OC(=O)CC(O)CC(O)CCC(O)C(O)CC(O)C[C@]3(O)C[C@H](O)C(C(=O)O)C(C2)O3)C(O)[C@H](N)C1O (stereo partly specified) [euspeclibcmpd24] was tested, and the “Srxn1-GFP intensity median modified Z-score” value was 1.97 (active).
For CCN(CC)CCc1nc(-c2ccccc2)no1 [euspeclibcmpd2430], the “Srxn1-GFP intensity median modified Z-score” value was 10.5 (active).
For COc1cc(C(=O)OCCCN2CCCN(CCCOC(=O)c3cc(OC)c(OC)c(OC)c3)CC2)cc(OC)c1OC [euspeclibcmpd1946], the “Srxn1-GFP intensity median modified Z-score” value was 6.07 (active).
COc1ccc2cc3[n+](cc2c1OC)CCc1cc2c(cc1-3)OCO2 [euspeclibcmpd1051] was tested, and the “Srxn1-GFP intensity median modified Z-score” value was 6.03 (active).
With CCCCCC(CC(O)=NO)C(=O)NC(C(=O)N1CCCC1CO)C(C)C (stereo unspecified) [euspeclibcmpd1993] the “Srxn1-GFP intensity median modified Z-score” value was 11.7 (active).
In the case of CN=C(NC#N)NCCSCc1[nH]cnc1C [euspeclibcmpd338], the “Srxn1-GFP intensity median modified Z-score” value is reported as 3.04 (active).
In the case of CC1(C)CC[C@]2(C(=O)O)CC[C@]3(C)C(=CCC4[C@@]5(C)CC[C@@H](O)C(C)(C)C5CC[C@]43C)C2C1 (stereo partly specified) [euspeclibcmpd1603], the “Srxn1-GFP intensity median modified Z-score” value is reported as 4.09 (active).
